# In paper PMC4336329 (PLoS ONE, 2015):
# Screen size: about 310,000 compounds; about 14,000 (4.5%) showed an effect of 50% or more. Effects have a minus sign here. This excerpt belongs to a sample that is enriched for strong results.
# Target: human ether-à-go-go-related gene (hERG) potassium channel (human, UniProt Q12809)
# Assay: primary screen, population patch clamp on CHO cells stably expressing hERG; higher = less effect of the substance
# 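Note: peak tail current of the secondary pulse compared with the same well before compound.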
# Chain of human ether-à-go-go-related gene (hERG) potassium channel (Q12809 whole entry, looked up): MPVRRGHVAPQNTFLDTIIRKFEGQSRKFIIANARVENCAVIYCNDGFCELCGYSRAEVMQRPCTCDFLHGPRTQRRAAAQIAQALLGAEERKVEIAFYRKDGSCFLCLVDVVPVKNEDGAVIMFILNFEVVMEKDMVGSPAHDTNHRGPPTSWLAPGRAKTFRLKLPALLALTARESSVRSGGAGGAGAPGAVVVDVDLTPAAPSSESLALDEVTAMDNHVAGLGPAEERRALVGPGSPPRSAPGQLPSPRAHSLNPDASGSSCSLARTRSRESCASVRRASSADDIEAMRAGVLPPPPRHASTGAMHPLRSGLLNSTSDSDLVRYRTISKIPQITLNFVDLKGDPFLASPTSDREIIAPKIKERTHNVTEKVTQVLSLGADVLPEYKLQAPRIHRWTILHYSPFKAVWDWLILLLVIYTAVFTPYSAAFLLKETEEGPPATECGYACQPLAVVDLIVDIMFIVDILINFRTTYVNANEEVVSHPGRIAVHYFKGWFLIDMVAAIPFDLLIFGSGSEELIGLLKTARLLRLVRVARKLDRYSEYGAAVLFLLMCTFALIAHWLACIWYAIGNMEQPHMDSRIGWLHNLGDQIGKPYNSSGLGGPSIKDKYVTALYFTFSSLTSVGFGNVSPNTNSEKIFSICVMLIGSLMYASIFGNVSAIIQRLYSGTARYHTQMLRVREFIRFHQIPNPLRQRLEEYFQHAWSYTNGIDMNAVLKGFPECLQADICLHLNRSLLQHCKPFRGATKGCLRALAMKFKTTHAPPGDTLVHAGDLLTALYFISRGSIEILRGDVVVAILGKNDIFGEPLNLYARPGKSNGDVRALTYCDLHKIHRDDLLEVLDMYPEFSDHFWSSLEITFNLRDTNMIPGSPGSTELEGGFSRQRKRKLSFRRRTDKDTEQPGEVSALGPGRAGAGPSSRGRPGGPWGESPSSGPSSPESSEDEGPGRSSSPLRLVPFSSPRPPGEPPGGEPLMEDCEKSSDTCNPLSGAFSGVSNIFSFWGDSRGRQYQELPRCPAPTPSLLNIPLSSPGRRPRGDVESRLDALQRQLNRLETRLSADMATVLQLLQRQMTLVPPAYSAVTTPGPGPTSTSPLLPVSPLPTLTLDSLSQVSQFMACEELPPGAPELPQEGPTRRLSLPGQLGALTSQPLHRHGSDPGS
row,Compound,"hERG current change (%, negative = inhibition) at 10uM"
1,Cn1c(SCC(=O)Nc2cccc(F)c2)nnc1-c1cccnc1,-33.1%
2,CCn1c(SCC(=O)Nc2ccc(NC(C)=O)cc2)nc2c1c(=O)n(C)c(=O)n2C,24.7%
3,C[n+]1ccccc1/C=C1\Sc2ccccc2N1CCO.[I-],-2.79%
4,Cc1ccc(CNC(=O)CSc2ccsc2[N+](=O)[O-])cc1,-4.87%
5,Cc1ccc(NCC(=O)N/N=C/c2c[nH]c3ccccc23)cc1,11.4%
6,CC1CCN(S(=O)(=O)c2cccc(-c3cn4cc(Cl)ccc4n3)c2)CC1,-5.86%
7,Cc1ccc(C(=O)N2CCN(c3ncc(C(F)(F)F)cc3Cl)CC2)s1,-59.8%
8,CCOC(=O)C1(CCOc2ccccc2)CCN(Cc2cnc(SC)nc2)CC1,-72.2%
9,COc1ccc(N2CCN(C(=S)NCCc3ccccc3)CC2)cc1,-5.71%
10,CCC(C)NC(=O)CSc1nnc(-c2ccncc2)n1-c1ccc(OC)cc1 (centres unmarked),-0.947%
11,COC(=O)c1ccc(CSc2ccc3nnc(-c4ccc(F)cc4)n3n2)o1,-29.1%
12,COc1c(F)c(F)c(C(=O)Nc2ccccc2N2CCN(C(=O)C(C)C)CC2)c(F)c1F,6.51%
13,O=C(CCC1N=C2c3ccccc3N=C(SCC(=O)NCC3CCCO3)N2C1=O)NCc1ccc(F)cc1 (centres unmarked),2.89%
14,COc1ccc(CNC(=O)CCn2c(=O)c3cccn3c3ccc(F)cc32)cc1,-7.82%
15,O=C(NCc1cccs1)Nc1ccc(Cl)cc1,-21.2%
16,C=CCN(C(=O)CNC(=O)c1ccco1)C(C(=O)NC1CCCCC1)c1ccccc1 (centres unmarked),1.1%
17,CC1(c2ccccc2)NC(=O)N(Cc2ccc([N+](=O)[O-])cc2)C1=O (centres unmarked),-31%
18,CC(C)(C)C(=O)Nc1ccc2c(c1)OCCOCCOc1cc(NC(=O)C(C)(C)C)ccc1OCCOCCO2,-65.5%
19,CN(Cc1nc(-c2cccnc2)no1)S(=O)(=O)c1ccc(Br)cc1,-46%
20,CC1(C)CC(NC(=S)NCc2ccco2)CC(C)(C)N1,18.9%
21,Cc1cc(C)n(-c2cc(N3CCN(S(=O)(=O)c4ccc(C)c(C)c4)CC3)ccc2[N+](=O)[O-])n1,15%

row,Compound,"hERG current change (%, negative = inhibition) at 10uM"
1,COc1cccc(N2CCN(C(=O)c3cc4c(=O)n(Cc5ccccc5)ccc4nc3C)CC2)c1,-49.8%
2,O=C(N/N=C/c1ccc(-c2cccc([N+](=O)[O-])c2)o1)c1ccc([N+](=O)[O-])cc1,-40%
3,O=C(O)c1nccnc1C(=O)Nc1ccc(Oc2c(Cl)cccc2Cl)nc1,-26.1%
4,CCCN(CCC)CCCNC(=O)c1cc2cc3ccc(Cl)cc3nc2o1,-61%
5,COc1ccc(S(=O)(=O)N2CCN(c3ccc(C)cc3C)CC2)cc1OC,5.72%
6,Cc1ccc(Cl)cc1NC(=S)N(CCCN1CCN(C)CC1)Cc1ccco1,-52.3%
7,O=C(COc1ccc(Br)cc1Cl)NC(=S)N1CCc2ccccc21,21.7%
8,COc1ccc2nc(C)cc(N/N=C/c3ccc(F)cc3)c2c1,0.337%
9,CC(C)c1ncc(S(=O)(=O)c2ccc(C(F)(F)F)cn2)c(N)n1,11.6%
10,OCCC1CN(Cc2cccn2-c2cccnc2)CCN1Cc1ccccc1 (centres unmarked),-42.4%
11,O=Cc1cc(-c2ccccc2)[nH]c1-c1ccccc1,22.5%
12,O=C(NCCCCc1ccccc1)C12CN(Cc3ccccc3)CC1C(c1cccc([N+](=O)[O-])c1)=NO2 (centres unmarked),-6.27%
13,Br.CCCN(CCC)C1CCc2ccc(O)cc2C1 (centres unmarked),-70%
14,COc1ccc(C(=O)CSc2ccc3nnc(-c4cccnc4)n3n2)cc1,-70.3%
15,FC(F)(F)c1cccc(Cn2c3[n+](c4ccc(C(F)(F)F)cc42)CCCCC3)c1.[Cl-],-17.6%
16,Cc1ccc(Nc2ncc3c(n2)CC(C)(C)CC3=O)cc1,-10%
17,O=C(NCC1CCCO1)C1CCN(C2CCN(Cc3cccs3)CC2)CC1 (centres unmarked),-64.2%
18,CCCn1c2ccccc2c2cnn(CC(=O)N3CCN(C4CCCCC4)CC3)c(=O)c21,-72.6%
19,COc1ccccc1N1CCN(C(=O)CCCC2=NS(=O)(=O)c3ccccc3N2)CC1,2.62%
20,Oc1ccc(-c2cccc(-c3ccc(O)cc3)n2)cc1,15.5%
